Drawing on PubChem BioAssay (EPA / NIEHS), this text covers outcome and AC50 for 17 compounds.

The target in experiment [1] is Estrogen receptor beta (Homo sapiens) (UniProt Q92731). The experiment in a line: OT_ER_ERbERb_1440: Odyssey Thera (OT) 24-hour HEK293T Protein-Complementation Assay for Estrogen Receptor-beta/-beta Homodimer (AID 2283380).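 Also: scored as signal increase over DMSO baseline for both agonists and antagonists.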 Put shortly: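 HEK293T cells stably expressing ER beta LBD (aa 310-547) homodimer fragment-complementation reporter, dosed 24 h. Cells formaldehyde-fixed, Draq5-stained; gain in nuclear (agonist) or nuclear plus cytoplasmic (antagonist) fluorescence versus DMSO read by laser scanning cytometry.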

For experiment [2], the target named is Retinoic acid receptor RXR-alpha (Homo sapiens) (UniProt P19793). The experiment in a line: OT_NURR1_NURR1RXRa_0480: Odyssey Thera (OT) 8-hour HEK293T Protein Complementation Assay for Nurr1/retinoid X receptor (RXR) (AID 2283385). The gist of the method: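 Interaction of Nurr1 with RXRα read as reconstituted reporter fluorescence in a HEK293T fragment-complementation system, 8 h post-treatment; increase over DMSO baseline analysed.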

Experiment [3] shares this target. The experiment in a line: OT_NURR1_NURR1RXRa_1440: Odyssey Thera (OT) 24-hour HEK293T Protein Complementation Assay for Nurr1/retinoid X receptor (RXR) (AID 2283386). Put shortly:
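Gain in fluorescence, fitted relative to DMSO, reflects Nurr1–RXRα association in HEK293T cells after 24 h dosing. Bait and prey are each linked to a reporter-protein fragment that reassembles on interaction.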

Experiment [4] concerns the target Peroxisome proliferator-activated receptor gamma (Homo sapiens) (UniProt P37231). The experiment in a line: OT_PPARg_PPARgSRC1_0480: Odyssey Thera (OT) 8-hour Protein-Complementation Assay for Peroxisome Proliferator-activated Receptor Gamma / SRC-1 Co-activator (AID 2283387).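 Also: nuclear to cytoplasmic split Venus YFP fluorescence ratio reporting PPARg SRC-1 interaction.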 Put shortly:
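HEK293T transiently transfected with PPARg and SRC-1 fused to Venus YFP fragments, compounds 8 h at 37C. Fixed, Draq5-stained cells imaged; nuclear/cytoplasmic 488 nm fluorescence ratio over at least 350 cells per image; gain fitted versus DMSO.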

Experiment [5] has the same target. The experiment in a line: OT_PPARg_PPARgSRC1_1440: Odyssey Thera (OT) 24-hour Protein-Complementation Assay for Peroxisome Proliferator-activated Receptor Gamma/ SRC-1 Co-activator (AID 2283388). Put shortly:
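Readout: nuclear-to-cytoplasmic 488 nm fluorescence ratio, ≥350 cells per image, 8 images per well, after 24 h compound exposure of HEK293T expressing PPARg/SRC-1 split-YFP fusions. Activity fitted in positive direction against DMSO.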

Experiment [6] has as its target Estrogen receptor (Homo sapiens) (UniProt P03372). The experiment in a line: OT_ERa_GFPERaERE_0480: Odyssey Thera (OT) 8-hour HeLa Transcription Induction Assay for Estrogen Receptor (AID 2283381; active = hit-call score of the fitted dose curve at least 0.9, where 1 is the maximum; inactive = score below 0.9). Put shortly: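 Fluorescence microscopy with high-content image analysis measures ERE-driven GFP induction in HeLa cells at 8 h post-dose. Increases fitted against DMSO baseline.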

Experiment [7] shares this target. The experiment in a line: OT_ERa_GFPERaERE_0120: Odyssey Thera (OT) 2-hour HeLa Transcription Induction Assay for Estrogen Receptor (AID 2283382). The gist of the method: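 Fluorescence-microscopy images of the GFP-ERα/ERE reporter, scored by high-content image algorithms, give the readout. HeLa exposure lasted 2 h, and only signal increase over DMSO was fitted.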

Experiment [8] is described as follows: CEETOX_H295R_11DCORT: CeeTox H295R High-throughput Steroidogenesis Assay for 11-Deoxycortisol (11DCORT) (AID 2283432; active = hit-call score of the fitted dose curve at least 0.9, where 1 is the maximum; inactive = score below 0.9). Particulars: actives raise or lower the signal. The gist of the method:
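H295R cells prestimulated 48 h with 10 uM forskolin, then exposed 48 h to chemical in 0.1% DMSO. 11-Deoxycortisol in medium quantified by HPLC-MS/MS after MTBE extraction; bidirectional fit versus DMSO. MTT viability read in same wells.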

Experiment [9] can be described thus: CEETOX_H295R_OHPREG: CeeTox H295R High-throughput Steroidogenesis Assay for OH-Pregnenolone (OHPREG) (AID 2283434; active = hit-call score of the fitted dose curve at least 0.9, where 1 is the maximum; inactive = score below 0.9). Particulars: actives raise or lower the signal. The gist of the method:
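H295R, 10 uM forskolin pre-stim 48 h; test chemical 48 h, 0.1% DMSO final. MTBE extraction, reverse-phase C18 HPLC-ESI+ MS/MS of medium. Gain/loss vs DMSO; viability by MTT in same wells.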

Experiment [10] is described as follows: CEETOX_H295R_OHPROG: CeeTox H295R High-throughput Steroidogenesis Assay for OH-Progesterone (OHPROG) (AID 2283435; active = hit-call score of the fitted dose curve at least 0.9, where 1 is the maximum; inactive = score below 0.9). The conditions noted are these: actives raise or lower the signal. The gist of the method: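 Medium steroid levels read by LC-MS/MS after 48 h chemical treatment (0.1% DMSO) of human adrenal H295R cells that had been forskolin-primed (10 uM, 48 h). Gain or loss fitted against DMSO; MTT cytotoxicity checked per well.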

Experiment [11] can be described thus: CEETOX_H295R_CORTIC: CeeTox H295R High-throughput Steroidogenesis Assay for Corticosterone (CORTIC) (AID 2283437; active = hit-call score of the fitted dose curve at least 0.9, where 1 is the maximum; inactive = score below 0.9;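 also: corticosterone secreted into medium quantified by mass spectrometry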). The conditions noted are these: actives raise or lower the signal. Put shortly: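 48 h forskolin (10 uM) prestim, then 48 h chemical exposure, final DMSO 0.1%. Readout: corticosterone in medium by LC-MS/MS after MTBE extraction. Gain/loss fit vs DMSO; MTT viability in same wells.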

The nature of experiment [12]: CEETOX_H295R_CORTISOL: CeeTox H295R High-throughput Steroidogenesis Assay for Cortisol (AID 2283438; active = hit-call score of the fitted dose curve at least 0.9, where 1 is the maximum; inactive = score below 0.9;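 also: cortisol secreted into medium quantified by LC-MS/MS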). The conditions noted are these: actives raise or lower the signal. The gist of the method: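 Cortisol measured by HPLC-MS/MS after MTBE extraction of medium from H295R cells exposed 48 h to chemical (0.1% DMSO), following 48 h prestimulation with 10 uM forskolin. Viability assessed by MTT in the same wells.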

The nature of experiment [13]: CEETOX_H295R_DOC: CeeTox H295R High-throughput Steroidogenesis Assay for DOC (AID 2283439; active = hit-call score of the fitted dose curve at least 0.9, where 1 is the maximum; inactive = score below 0.9). Particulars: actives raise or lower the signal. The gist of the method: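 11-Deoxycorticosterone quantified in medium by MTBE extraction and HPLC-MS/MS after 48 h chemical exposure (0.1% DMSO) of forskolin-primed (10 uM, 48 h) H295R cells. Same-well MTT viability; data fitted bidirectionally against DMSO.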

Experiment [14] addresses Bile acid receptor (Homo sapiens) (UniProt Q96RI1). The experiment in a line: OT_FXR_FXRSRC1_0480: Odyssey Thera (OT) 8-hour HEK293T Protein-Complementation Assay for Farnesoid X receptor/SRC-1 Co-activator (AID 2283383). Put shortly:
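Binding of FXR to coactivator SRC-1 was read as fluorescence from a reconstituted split reporter in HEK293T cells, 8 h after chemical addition. Only increases in signal versus DMSO were fit.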

For experiment [15] the target is unchanged. The experiment in a line: OT_FXR_FXRSRC1_1440: Odyssey Thera (OT) 24-hour HEK293T Protein-Complementation Assay for Farnesoid X receptor/SRC-1 Co-activator (AID 2283384). The gist of the method:
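Protein-fragment complementation: FXR and SRC-1 fused to reporter fragments that reassemble on interaction, read by fluorescence intensity. Human HEK293T cells measured 24 h post-dose; positive-direction fit versus DMSO.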

Structures are written as SMILES. Several values for one entry are separate records, joined by “and”; a condition that tells them apart may be missing. Equal entries are not always repeated. Results filed as inconclusive are left out. More than one record can exist for a structure, and the calls need not agree. Activity calls are given as the source filed them. The calls were made as follows, unless noted: active = hit-call score of the fitted dose curve at least 0.9, where 1 is the maximum; inconclusive = response in the unintended direction; inactive = score below 0.9.

Peroxisome proliferator-activated receptor gamma (Homo sapiens), sequence (P37231 whole entry, looked up, the tested form may be a part): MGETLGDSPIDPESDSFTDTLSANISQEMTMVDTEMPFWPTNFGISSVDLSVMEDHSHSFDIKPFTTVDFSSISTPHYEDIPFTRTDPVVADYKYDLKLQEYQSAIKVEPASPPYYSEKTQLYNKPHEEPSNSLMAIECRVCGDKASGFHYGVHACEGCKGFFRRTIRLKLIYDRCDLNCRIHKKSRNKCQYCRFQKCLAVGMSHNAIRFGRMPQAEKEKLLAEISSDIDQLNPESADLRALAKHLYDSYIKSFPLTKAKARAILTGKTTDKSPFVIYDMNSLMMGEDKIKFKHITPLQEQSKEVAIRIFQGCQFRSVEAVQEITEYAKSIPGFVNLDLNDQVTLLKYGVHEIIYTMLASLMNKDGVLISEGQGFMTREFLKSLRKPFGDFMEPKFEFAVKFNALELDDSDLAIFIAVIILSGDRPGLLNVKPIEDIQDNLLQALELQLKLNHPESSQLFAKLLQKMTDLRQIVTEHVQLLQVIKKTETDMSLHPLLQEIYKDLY
Retinoic acid receptor RXR-alpha (Homo sapiens), sequence (P19793 whole entry, looked up, the tested form may be a part): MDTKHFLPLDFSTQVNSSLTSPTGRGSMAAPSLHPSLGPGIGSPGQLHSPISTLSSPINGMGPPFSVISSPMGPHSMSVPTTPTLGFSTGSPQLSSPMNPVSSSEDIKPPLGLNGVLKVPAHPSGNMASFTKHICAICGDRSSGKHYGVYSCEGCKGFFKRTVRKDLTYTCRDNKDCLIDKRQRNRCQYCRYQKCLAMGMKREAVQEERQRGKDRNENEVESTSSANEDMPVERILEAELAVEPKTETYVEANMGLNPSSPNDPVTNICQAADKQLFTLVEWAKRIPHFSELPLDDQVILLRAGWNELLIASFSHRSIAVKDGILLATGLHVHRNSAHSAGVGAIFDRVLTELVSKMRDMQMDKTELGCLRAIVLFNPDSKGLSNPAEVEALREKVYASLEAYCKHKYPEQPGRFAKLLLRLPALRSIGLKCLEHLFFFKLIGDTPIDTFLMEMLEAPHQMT
Estrogen receptor (Homo sapiens), sequence (P03372 whole entry, looked up): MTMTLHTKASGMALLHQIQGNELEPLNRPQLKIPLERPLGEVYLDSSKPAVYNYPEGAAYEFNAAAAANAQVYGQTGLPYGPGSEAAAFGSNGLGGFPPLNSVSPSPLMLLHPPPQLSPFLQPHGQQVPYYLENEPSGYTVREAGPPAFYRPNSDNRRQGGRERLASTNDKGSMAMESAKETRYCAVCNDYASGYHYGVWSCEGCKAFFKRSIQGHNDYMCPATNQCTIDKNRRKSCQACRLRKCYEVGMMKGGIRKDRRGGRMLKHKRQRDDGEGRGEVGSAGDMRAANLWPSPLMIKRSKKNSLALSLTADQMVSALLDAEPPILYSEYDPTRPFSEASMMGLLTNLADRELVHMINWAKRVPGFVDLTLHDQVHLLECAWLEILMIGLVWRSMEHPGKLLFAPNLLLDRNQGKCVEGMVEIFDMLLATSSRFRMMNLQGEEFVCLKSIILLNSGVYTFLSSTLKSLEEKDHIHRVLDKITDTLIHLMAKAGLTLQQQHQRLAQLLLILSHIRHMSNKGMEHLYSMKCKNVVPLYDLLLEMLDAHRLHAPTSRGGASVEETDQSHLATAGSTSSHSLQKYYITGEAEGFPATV
Estrogen receptor beta (Homo sapiens), sequence (Q92731 whole entry, looked up, the tested form may be a part): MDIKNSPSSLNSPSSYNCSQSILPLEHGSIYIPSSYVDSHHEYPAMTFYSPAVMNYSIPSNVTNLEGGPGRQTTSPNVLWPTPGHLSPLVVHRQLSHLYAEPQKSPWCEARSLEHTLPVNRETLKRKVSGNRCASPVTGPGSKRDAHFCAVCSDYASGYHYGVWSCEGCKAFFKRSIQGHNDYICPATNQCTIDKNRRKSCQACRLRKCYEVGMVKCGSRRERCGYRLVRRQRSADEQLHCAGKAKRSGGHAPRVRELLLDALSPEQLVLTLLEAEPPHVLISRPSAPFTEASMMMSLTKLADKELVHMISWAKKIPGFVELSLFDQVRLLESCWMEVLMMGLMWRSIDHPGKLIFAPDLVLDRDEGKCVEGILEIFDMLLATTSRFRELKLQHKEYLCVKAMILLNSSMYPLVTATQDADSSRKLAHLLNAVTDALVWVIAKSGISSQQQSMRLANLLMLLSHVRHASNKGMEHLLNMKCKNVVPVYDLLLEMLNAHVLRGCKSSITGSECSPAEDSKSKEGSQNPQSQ
Bile acid receptor (Homo sapiens), sequence (Q96RI1 whole entry, looked up): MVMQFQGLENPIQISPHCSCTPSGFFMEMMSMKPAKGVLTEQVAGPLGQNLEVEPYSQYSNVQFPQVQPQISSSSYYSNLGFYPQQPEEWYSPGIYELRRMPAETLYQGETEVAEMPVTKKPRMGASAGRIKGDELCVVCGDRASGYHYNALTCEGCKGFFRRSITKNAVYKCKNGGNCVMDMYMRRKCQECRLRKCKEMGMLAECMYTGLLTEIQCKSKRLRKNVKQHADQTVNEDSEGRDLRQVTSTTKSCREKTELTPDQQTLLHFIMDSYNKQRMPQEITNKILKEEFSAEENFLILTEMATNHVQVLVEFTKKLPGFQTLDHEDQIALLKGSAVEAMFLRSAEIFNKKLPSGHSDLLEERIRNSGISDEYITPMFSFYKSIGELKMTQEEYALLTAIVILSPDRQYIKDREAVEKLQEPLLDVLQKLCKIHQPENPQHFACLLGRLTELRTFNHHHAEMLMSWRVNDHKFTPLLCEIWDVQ

Turning to `CCOCCO`, the compound was called inactive in experiment [1], in experiment [2], in experiment [3], in experiment [4] and in [5].

In the case of `O=C(O)c1cc(N=Nc2ccc(S(=O)(=O)Nc3ccccn3)cc2)ccc1O`, the compound was called inactive in [1], in experiment [2], in experiment [3], in experiment [4] and in experiment [5].

As to `O=C(OC[C@H]1O[C@@H](OC(=O)c2cc(O)c(O)c(OC(=O)c3cc(O)c(O)c(O)c3)c2)[C@H](OC(=O)c2cc(O)c(O)c(OC(=O)c3cc(O)c(O)c(O)c3)c2)[C@@H](OC(=O)c2cc(O)c(O)c(OC(=O)c3cc(O)c(O)c(O)c3)c2)[C@@H]1OC(=O)c1cc(O)c(O)c(OC(=O)c2cc(O)c(O)c(O)c2)c1)c1cc(O)c(O)c(OC(=O)c2cc(O)c(O)c(O)c2)c1`, the AC50 (commonly the midpoint of the concentration-response curve, whichever way the signal moves) in experiment [2] was 20.5 µM (active); in experiment [3], 15.2 µM (active). The result in [2], in experiment [4] and in experiment [5] was inactive.

Turning to `CCOC(=O)COc1ccc2c(c1)CC(NCC(O)c1cccc(Cl)c1)CC2` (stereo not drawn), the AC50 in [6] was 69.3 µM (active); in experiment [2] it was 154 nM (active) and 591 nM (active); in experiment [3], 10.7 µM (active) and 10.3 µM (active). Also, the result in experiment [7] and in [4] was inactive.

Take `COc1ccc(-n2nc(C(F)F)cc2-c2ccc(S(C)=O)cc2)cc1` (stereo not drawn): the outcome in experiment [6], in [7], in [2], in experiment [3], in [4] and in experiment [5] was inactive. The call in experiment [8], in experiment [9], in experiment [10], in experiment [11], in [12] and in experiment [13] was inactive.

Take `Clc1nc(Cl)c(Cl)c(Cl)c1Cl`: the compound was called inactive in [1], in [2], in experiment [3], in experiment [4] and in experiment [5].

As to `C[C@](N)(Cc1ccc(O)c(O)c1)C(=O)O`, the call in experiment [2], in [3], in [4] and in [5] was inactive.

For the compound `Cc1ccc(S(=O)(=O)O)cc1C`, the compound was called inactive in [6], in experiment [7], in [2], in experiment [3], in [4] and in [5].

Regarding `O=C(O)c1cccc(Oc2ccccc2)c1`, the result in experiment [6], in experiment [7], in experiment [2], in experiment [3], in [4] and in [5] was inactive.

Consider `CC(C)CCCCCCOC(=O)c1ccc(C(=O)OCCCCCCC(C)C)c(C(=O)OCCCCCCC(C)C)c1`, for which the outcome in experiment [1], in experiment [2], in experiment [3], in [4] and in experiment [5] was inactive.

Regarding `O=C1OC(=O)C2C3C=CC(C3)C12` (stereo not drawn), the outcome in [1], in experiment [2], in experiment [3], in [4] and in experiment [5] was inactive.

As for `CCCCCCCCCCCCc1ccccc1`, the call in experiment [4] and in [5] was inactive.

Consider `CCN(C(=O)c1cc(C)cc(OC[C@H](C)Nc2ccncc2)c1)C(C)C`, for which the compound was called inactive in experiment [1], in [4] and in [5].

Take `O=C1CCC(N2C(=O)c3ccccc3C2=O)C(=O)N1` (stereo not drawn): the outcome in [1], in [2], in [3], in [4] and in experiment [5] was inactive.

Take `Cc1ccc(C)c(O)c1`: the compound was called inactive in [14], in experiment [15], in experiment [2], in experiment [3], in experiment [4] and in [5].

As to `Cn1c(=O)c2c(ncn2C)n(C)c1=O`, the outcome in [2], in [3], in [4] and in experiment [5] was inactive.

For `CC[C@H]1OC(=O)[C@H](C)[C@@H](O[C@H]2C[C@@](C)(OC)[C@@H](O)[C@H](C)O2)[C@H](C)[C@@H](O[C@@H]2O[C@H](C)C[C@H](N(C)C)[C@H]2O)[C@](C)(O)C[C@@H](C)C(=O)[C@H](C)[C@@H](O)[C@]1(C)O`, the call in experiment [1], in experiment [2], in experiment [3], in experiment [4] and in experiment [5] was inactive.
